The values that follow come from article PMC7862700, “An all-to-all approach to the identification of sequence-specific readers for epigenetic DNA modifications on cytosine”.

Common to all, as to test: DAPPL (digital affinity profiling via proximity ligation, sequencing); 10 mM Tris-HCl pH 7.5, 50 mM NaCl, 1 mM DTT, 4% glycerol, room temperature, 30 min; GST-TFs on glutathione beads, 16-mer random dsDNA library, 0.1% formaldehyde crosslink after washing; high values mean tight binding
Assay [1] addresses T1, FLI1 (Homo sapiens, UniProt Q01543 1-452).
T1 sequence: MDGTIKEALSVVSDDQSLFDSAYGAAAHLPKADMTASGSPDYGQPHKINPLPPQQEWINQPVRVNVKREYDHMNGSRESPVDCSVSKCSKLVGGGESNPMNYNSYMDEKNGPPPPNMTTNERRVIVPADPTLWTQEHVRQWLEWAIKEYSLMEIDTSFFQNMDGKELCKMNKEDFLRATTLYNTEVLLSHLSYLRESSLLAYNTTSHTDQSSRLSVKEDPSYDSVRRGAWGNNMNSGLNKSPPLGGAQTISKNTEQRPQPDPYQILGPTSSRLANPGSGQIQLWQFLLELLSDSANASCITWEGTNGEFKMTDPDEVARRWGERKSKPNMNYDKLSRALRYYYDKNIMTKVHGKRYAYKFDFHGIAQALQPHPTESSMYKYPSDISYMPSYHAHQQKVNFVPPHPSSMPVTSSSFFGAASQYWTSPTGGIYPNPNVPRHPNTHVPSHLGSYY
The following applies: protein: recombinant; tags: N-terminal GST; dsDNA, one strand shown. The method in brief: (§1)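 Human transcription factors were made in yeast as GST fusions, captured on glutathione beads and barcoded with DNA. With a tag-only sample included, the pool was incubated with 200 nmole of a random double-stranded 16-mer DNA library in Tris/NaCl/DTT/glycerol buffer at room temperature for 30 min, then crosslinked with 0.1% formaldehyde after washing, ligated by proximity, amplified and sequenced. For binding signal, each hexamer's read frequency for a factor is divided by its frequency for the tag-only sample.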

For assay [2], the target named is T2, ELK1 (Homo sapiens, UniProt P19419 1-428).
T2 sequence: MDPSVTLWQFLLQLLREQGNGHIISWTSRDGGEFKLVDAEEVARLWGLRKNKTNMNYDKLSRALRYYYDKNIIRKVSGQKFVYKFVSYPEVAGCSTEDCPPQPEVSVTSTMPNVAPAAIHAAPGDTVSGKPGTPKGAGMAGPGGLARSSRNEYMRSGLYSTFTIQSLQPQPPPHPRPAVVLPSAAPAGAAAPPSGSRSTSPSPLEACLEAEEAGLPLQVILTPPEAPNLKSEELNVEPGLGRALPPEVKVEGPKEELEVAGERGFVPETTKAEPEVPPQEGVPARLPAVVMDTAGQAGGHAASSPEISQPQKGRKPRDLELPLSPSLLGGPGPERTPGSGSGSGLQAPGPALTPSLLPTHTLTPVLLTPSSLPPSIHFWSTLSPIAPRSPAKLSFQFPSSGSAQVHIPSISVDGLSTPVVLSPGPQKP
The following applies: protein: recombinant; tags: N-terminal GST; dsDNA, one strand shown. The method in brief: as §1

Assay [3] addresses T3, GABPA (Homo sapiens, UniProt Q06546 1-454).
T3 sequence: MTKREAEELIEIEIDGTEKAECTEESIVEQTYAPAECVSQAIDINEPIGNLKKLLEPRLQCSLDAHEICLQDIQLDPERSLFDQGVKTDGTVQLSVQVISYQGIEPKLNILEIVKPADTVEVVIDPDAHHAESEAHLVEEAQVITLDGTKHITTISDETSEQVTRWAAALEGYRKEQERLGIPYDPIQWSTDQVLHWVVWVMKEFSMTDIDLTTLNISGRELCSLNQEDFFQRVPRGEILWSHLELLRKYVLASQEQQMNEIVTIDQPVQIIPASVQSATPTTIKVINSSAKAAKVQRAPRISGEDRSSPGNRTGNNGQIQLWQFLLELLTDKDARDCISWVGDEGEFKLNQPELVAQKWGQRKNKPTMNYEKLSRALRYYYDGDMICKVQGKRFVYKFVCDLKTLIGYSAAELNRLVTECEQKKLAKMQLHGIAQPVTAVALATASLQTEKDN
The following applies: protein: recombinant; tags: N-terminal GST; dsDNA, one strand shown. The method in brief:
as §1

Assay [4] addresses T4, ERG (Homo sapiens, UniProt P11308 1-479).
T4 sequence: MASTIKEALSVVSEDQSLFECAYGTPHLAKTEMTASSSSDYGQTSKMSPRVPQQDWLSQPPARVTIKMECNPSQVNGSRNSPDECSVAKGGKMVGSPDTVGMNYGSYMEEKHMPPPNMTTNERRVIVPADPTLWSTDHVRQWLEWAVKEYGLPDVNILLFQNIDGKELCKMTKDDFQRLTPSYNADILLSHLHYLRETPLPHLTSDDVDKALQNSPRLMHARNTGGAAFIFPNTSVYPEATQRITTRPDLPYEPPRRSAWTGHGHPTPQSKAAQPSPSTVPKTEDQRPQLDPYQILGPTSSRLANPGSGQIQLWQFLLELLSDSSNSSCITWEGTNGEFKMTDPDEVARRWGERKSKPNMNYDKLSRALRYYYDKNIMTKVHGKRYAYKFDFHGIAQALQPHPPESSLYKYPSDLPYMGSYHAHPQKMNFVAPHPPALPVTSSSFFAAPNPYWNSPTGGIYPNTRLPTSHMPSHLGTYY
The following applies: protein: recombinant; tags: N-terminal GST; dsDNA, one strand shown. The gist of the method: as §1

For assay [5], the target named is ELF1 (Homo sapiens, UniProt P32519 1-619). The following applies: protein: recombinant; tags: N-terminal GST; dsDNA, one strand shown. The gist of the method:
as §1

Assay [6] addresses T5, EHF (Homo sapiens, UniProt Q9NZC4 1-300).
T5 sequence: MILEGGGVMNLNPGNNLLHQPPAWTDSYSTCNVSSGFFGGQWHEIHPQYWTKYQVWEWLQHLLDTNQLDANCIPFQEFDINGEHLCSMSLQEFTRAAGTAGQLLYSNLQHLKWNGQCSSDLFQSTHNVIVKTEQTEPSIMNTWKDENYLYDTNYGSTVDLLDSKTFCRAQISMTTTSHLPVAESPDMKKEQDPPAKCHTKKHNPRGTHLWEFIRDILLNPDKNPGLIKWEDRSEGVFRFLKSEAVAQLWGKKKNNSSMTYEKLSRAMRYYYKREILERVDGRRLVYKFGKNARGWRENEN
The following applies: protein: recombinant; tags: N-terminal GST; dsDNA, one strand shown. The gist of the method: as §1

Assay [7] has as its target SPI1 (Homo sapiens, UniProt P17947 1-270). The following applies: protein: recombinant; tags: N-terminal GST; dsDNA, one strand shown. The gist of the method: as §1
Assay [8] concerns the target SPIB (Homo sapiens, UniProt Q01892 1-262). Particulars: protein: recombinant; tags: N-terminal GST; dsDNA, one strand shown. The gist of the method: as §1
Assay [9] addresses T6, ELK3 (Homo sapiens, UniProt P41970 1-407).
T6 sequence: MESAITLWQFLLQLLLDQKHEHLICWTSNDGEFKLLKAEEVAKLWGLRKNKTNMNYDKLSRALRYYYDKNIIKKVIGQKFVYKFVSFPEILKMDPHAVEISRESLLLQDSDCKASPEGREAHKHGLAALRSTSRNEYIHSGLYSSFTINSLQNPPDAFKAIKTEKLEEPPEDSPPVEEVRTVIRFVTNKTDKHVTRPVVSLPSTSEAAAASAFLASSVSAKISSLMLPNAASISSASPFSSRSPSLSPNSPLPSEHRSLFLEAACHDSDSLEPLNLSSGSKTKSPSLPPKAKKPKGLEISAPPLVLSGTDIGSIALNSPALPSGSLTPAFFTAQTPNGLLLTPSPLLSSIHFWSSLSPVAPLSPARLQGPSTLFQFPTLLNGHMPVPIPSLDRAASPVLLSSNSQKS
The following applies: protein: recombinant; tags: N-terminal GST; dsDNA, one strand shown. The gist of the method:
as §1

The target of assay [10] is T7, FEV (Homo sapiens, UniProt Q99581 1-238).
T7 sequence: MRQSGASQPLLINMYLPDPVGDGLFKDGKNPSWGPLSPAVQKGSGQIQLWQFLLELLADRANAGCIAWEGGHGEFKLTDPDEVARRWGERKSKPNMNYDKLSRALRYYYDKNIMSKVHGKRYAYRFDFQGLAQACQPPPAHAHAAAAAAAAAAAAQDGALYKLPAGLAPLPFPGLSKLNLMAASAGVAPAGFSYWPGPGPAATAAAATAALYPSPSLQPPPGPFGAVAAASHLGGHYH
Particulars: protein: recombinant; tags: N-terminal GST; dsDNA, one strand shown. The gist of the method: as §1

Assay [11] concerns the target ETV5 (Homo sapiens, UniProt P41161 1-510). Particulars: protein: recombinant; tags: N-terminal GST; dsDNA, one strand shown. The method in brief:
as §1

The target in assay [12] is HSF1 (Homo sapiens, UniProt Q00613 1-529). Particulars: protein: recombinant; tags: N-terminal GST; chain copies: 3; dsDNA, one strand shown. The gist of the method:
as §1

For assay [13], the target named is T8, SPIC (Homo sapiens, UniProt Q8N5J4 1-248).
T8 sequence: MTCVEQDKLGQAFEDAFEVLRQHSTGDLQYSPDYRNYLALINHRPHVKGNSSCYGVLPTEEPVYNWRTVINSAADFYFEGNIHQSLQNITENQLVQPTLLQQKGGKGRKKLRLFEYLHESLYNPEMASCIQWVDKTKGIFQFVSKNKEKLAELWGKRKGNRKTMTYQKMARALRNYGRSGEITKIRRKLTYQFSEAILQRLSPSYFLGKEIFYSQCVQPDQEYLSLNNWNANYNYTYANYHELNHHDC
Particulars: protein: recombinant; tags: N-terminal GST; dsDNA, one strand shown. The gist of the method:
as §1

Assay [14] concerns the target ELF4 (Homo sapiens, UniProt Q99607 1-663). The following applies: protein: recombinant; tags: N-terminal GST; dsDNA, one strand shown. The gist of the method: as §1
Assay [15] addresses T9, ELK4 (Homo sapiens, UniProt P28324-2 1-405).
T9 sequence: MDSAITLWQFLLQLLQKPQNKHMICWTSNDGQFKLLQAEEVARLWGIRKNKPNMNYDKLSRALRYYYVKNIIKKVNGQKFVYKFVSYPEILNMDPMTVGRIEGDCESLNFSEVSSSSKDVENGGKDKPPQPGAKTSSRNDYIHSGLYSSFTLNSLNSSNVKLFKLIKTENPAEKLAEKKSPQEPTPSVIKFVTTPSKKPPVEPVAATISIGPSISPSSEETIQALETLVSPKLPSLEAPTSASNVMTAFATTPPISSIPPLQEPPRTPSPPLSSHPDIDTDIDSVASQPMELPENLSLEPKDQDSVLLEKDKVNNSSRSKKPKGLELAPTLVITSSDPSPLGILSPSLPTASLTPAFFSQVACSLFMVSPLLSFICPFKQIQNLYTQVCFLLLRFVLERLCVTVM
Particulars: protein: recombinant; tags: N-terminal GST; dsDNA, one strand shown. The gist of the method: as §1

Assay [16] has as its target T10, ETV2 (Homo sapiens, UniProt O00321 1-342).
T10 sequence: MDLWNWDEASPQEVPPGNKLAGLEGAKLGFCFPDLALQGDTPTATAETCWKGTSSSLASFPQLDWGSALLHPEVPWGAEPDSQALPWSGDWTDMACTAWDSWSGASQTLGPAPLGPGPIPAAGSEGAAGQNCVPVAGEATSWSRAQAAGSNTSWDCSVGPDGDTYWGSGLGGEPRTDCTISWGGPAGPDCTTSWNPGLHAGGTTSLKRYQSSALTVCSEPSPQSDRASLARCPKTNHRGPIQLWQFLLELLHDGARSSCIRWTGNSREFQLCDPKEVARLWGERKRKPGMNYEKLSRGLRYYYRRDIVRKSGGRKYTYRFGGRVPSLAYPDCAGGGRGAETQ
Particulars: protein: recombinant; tags: N-terminal GST; dsDNA, one strand shown. The method in brief:
as §1

The target of assay [17] is T11, ELF3 (Homo sapiens, UniProt P78545 1-371).
T11 sequence: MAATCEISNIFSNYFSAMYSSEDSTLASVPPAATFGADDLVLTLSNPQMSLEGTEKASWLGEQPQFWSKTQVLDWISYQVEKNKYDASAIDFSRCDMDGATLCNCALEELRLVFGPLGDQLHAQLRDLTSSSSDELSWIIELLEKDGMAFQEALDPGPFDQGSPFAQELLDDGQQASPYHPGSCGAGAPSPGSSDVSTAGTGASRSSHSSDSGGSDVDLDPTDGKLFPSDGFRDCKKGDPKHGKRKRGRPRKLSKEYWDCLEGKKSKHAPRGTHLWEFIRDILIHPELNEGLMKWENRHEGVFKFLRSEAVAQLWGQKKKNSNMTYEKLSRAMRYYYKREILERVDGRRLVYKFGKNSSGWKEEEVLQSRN
The following applies: protein: recombinant; tags: N-terminal GST; dsDNA, one strand shown. The method in brief: as §1

The target in assay [18] is CRX (Homo sapiens, UniProt O43186 1-299). The following applies: protein: recombinant; tags: N-terminal GST; dsDNA, one strand shown. The method in brief: as §1
Assay [19] has as its target ETV1 (Homo sapiens, UniProt P50549 1-477). The following applies: protein: recombinant; tags: N-terminal GST; dsDNA, one strand shown. The method in brief: as §1

Chain of ELF1 (P32519 whole entry): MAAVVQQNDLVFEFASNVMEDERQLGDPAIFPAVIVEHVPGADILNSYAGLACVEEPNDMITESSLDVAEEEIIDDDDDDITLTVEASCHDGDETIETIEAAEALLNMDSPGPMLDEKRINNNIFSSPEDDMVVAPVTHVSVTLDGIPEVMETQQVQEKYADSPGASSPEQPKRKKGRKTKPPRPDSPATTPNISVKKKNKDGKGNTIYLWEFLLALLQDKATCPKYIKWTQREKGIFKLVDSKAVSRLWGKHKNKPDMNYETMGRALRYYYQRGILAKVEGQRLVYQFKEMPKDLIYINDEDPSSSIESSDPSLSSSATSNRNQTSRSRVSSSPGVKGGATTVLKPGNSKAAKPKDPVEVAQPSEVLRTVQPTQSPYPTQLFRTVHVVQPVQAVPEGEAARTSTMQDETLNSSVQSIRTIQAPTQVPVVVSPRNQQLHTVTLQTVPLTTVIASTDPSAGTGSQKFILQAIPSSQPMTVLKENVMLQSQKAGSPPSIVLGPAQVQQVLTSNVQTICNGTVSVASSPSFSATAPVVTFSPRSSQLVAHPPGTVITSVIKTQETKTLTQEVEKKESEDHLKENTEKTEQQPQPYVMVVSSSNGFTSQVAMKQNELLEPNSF
Chain of ELF4 (Q99607 whole entry): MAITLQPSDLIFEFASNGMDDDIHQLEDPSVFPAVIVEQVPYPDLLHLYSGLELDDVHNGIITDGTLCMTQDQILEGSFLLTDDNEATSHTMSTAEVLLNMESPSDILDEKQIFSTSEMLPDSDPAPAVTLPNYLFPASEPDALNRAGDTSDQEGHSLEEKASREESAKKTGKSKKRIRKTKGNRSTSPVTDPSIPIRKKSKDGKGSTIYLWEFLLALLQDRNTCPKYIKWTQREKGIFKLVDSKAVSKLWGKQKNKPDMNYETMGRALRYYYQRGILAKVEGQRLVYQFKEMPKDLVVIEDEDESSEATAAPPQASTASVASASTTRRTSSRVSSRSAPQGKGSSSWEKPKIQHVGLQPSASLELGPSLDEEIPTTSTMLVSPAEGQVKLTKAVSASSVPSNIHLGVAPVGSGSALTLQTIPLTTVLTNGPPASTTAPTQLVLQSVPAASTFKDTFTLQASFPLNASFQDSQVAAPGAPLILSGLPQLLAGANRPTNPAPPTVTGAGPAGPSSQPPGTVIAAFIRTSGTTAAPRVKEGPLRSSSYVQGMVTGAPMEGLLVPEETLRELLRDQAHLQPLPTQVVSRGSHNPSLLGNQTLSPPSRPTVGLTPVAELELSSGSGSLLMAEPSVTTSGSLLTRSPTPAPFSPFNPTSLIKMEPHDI
Chain of HSF1 (Q00613 whole entry): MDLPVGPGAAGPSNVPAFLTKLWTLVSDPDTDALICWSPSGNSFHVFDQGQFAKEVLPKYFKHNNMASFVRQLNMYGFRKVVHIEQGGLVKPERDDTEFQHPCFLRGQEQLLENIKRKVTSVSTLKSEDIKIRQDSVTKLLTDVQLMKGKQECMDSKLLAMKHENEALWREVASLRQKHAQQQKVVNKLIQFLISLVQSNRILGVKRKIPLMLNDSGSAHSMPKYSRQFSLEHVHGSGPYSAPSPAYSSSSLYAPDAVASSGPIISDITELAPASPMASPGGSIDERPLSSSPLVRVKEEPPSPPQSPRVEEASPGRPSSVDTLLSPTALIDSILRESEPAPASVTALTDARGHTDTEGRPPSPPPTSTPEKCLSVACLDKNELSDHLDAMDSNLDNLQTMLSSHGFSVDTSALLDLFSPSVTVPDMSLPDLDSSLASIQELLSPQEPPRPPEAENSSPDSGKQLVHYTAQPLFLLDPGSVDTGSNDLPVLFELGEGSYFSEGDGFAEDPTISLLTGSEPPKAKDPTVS
Chain of ETV5 (P41161 whole entry): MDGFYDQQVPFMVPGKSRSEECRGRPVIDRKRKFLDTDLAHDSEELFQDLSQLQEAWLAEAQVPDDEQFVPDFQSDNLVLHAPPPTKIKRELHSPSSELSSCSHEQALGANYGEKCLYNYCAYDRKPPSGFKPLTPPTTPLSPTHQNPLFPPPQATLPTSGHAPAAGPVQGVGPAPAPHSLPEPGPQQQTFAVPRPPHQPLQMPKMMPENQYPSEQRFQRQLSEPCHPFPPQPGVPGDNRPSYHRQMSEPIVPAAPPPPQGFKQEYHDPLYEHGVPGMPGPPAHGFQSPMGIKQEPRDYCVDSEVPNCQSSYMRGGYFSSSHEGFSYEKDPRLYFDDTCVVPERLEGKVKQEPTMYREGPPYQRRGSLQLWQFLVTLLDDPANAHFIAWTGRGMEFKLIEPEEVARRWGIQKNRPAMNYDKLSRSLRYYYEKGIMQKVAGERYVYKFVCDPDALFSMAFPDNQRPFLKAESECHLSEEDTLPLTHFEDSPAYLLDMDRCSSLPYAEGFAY
Chain of SPIB (Q01892 whole entry): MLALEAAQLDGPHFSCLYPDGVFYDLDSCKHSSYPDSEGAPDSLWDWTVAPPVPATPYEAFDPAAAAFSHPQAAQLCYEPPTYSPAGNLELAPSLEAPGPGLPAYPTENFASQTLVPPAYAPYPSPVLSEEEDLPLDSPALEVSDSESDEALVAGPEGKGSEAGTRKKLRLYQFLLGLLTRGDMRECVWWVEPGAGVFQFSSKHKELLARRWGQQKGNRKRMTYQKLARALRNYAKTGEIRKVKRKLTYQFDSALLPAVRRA
Chain of CRX (O43186 whole entry): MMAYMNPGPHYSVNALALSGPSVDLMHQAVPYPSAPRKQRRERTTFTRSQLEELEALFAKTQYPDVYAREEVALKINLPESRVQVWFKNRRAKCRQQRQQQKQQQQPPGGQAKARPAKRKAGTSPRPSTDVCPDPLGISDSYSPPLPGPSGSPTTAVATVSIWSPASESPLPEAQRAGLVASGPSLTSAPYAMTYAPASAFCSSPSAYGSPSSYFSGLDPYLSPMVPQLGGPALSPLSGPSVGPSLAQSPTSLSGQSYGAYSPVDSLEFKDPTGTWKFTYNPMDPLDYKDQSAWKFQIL
Chain of ETV1 (P50549 whole entry): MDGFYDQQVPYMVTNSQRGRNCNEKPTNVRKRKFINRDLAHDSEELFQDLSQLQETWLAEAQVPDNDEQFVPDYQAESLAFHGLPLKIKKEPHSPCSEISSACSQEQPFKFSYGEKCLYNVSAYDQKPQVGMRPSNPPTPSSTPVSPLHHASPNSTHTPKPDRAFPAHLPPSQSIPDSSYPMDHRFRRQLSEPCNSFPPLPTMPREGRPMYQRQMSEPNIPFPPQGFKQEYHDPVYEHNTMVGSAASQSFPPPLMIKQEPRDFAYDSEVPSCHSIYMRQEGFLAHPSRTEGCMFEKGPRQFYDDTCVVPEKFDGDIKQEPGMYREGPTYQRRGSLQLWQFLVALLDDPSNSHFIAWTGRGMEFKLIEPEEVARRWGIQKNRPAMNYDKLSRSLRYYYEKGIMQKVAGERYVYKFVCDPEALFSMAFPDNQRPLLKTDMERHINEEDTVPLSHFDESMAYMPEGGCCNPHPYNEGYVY

With TACTAA, the binding signal is 1.2 fold enrichment (6-mer frequency, TF over GST control) in assay [1]; 1.23 fold enrichment (6-mer frequency, TF over GST control) in assay [2]; 1.36 fold enrichment (6-mer frequency, TF over GST control) in assay [3]; 1.29 fold enrichment (6-mer frequency, TF over GST control) in assay [4]; 1.28 fold enrichment (6-mer frequency, TF over GST control) in [5]; 1.3 fold enrichment (6-mer frequency, TF over GST control) in [6]. Also, the binding signal is 1.25 fold enrichment (6-mer frequency, TF over GST control) in assay [7]; 1.23 fold enrichment (6-mer frequency, TF over GST control) in [8]; 1.24 fold enrichment (6-mer frequency, TF over GST control) in [9]; 1.16 fold enrichment (6-mer frequency, TF over GST control) in [10]; 1.18 fold enrichment (6-mer frequency, TF over GST control) in [11]; 1.51 fold enrichment (6-mer frequency, TF over GST control) in assay [12]. Besides, the binding signal is 1.24 fold enrichment (6-mer frequency, TF over GST control) in assay [13]; 1.32 fold enrichment (6-mer frequency, TF over GST control) in [14]; 1.4 fold enrichment (6-mer frequency, TF over GST control) in assay [15]; 1.1 fold enrichment (6-mer frequency, TF over GST control) in assay [16]; 1.27 fold enrichment (6-mer frequency, TF over GST control) in assay [17]; 2.1 fold enrichment (6-mer frequency, TF over GST control) in assay [18]. In addition, the binding signal in assay [19] was 1.29 fold enrichment (6-mer frequency, TF over GST control).
